Several values for one entry are separate records, joined by “and”; a condition that tells them apart may be missing. Equal entries are not always repeated.

In the first test the target is Ribosomal protein S6 kinase alpha-4 (Homo sapiens) (UniProt O75676). As to conditions: at 1 µM.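 Note: mean inhibition of MSK2, GSK PKIS.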
Chain of Ribosomal protein S6 kinase alpha-4 (Homo sapiens) (O75676 whole entry, looked up): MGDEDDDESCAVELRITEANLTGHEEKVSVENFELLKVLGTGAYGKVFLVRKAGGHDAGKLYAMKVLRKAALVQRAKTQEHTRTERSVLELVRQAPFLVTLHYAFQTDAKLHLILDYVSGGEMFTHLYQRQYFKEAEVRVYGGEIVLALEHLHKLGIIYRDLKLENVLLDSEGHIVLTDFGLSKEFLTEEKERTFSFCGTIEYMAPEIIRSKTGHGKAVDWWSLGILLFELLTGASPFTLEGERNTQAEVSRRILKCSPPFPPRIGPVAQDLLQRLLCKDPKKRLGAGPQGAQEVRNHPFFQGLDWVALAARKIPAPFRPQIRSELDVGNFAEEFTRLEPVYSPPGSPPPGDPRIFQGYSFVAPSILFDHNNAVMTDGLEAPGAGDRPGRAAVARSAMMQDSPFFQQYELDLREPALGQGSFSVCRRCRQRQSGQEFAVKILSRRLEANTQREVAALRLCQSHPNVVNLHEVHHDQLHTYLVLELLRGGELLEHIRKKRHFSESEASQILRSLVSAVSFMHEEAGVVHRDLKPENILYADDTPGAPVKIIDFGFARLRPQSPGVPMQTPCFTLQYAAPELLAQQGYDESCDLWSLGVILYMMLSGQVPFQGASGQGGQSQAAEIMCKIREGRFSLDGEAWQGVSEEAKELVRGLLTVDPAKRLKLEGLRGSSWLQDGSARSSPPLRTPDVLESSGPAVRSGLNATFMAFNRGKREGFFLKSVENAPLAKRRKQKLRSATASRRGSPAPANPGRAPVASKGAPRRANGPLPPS
Broadly, the inhibition is the change of the read-out against control, counted positive when it falls. Turning to `Nc1nonc1-c1nc2cnccc2n1C1CC1`, the inhibition was 75.1% and 74.5%.
On the same count and under the same terms, the figure for `NS(=O)(=O)c1cccc(N/C=C2\C(=O)Nc3ccccc32)c1` is 18.6%.
Regarding `CC1=C(C(=O)Nc2ccc3[nH]ncc3c2)C(c2ccc(F)cc2)N=C(c2ccc(C(F)(F)F)nc2)N1` (configuration not stated), the inhibition is 14.9%.
On the same count and under the same terms, the figure for `CNC(=O)c1cncc(/C=C/c2ccccc2C)c1` is 4.27%; for `CN1CCC(C(=O)Nc2n[nH]c3nc(-c4ccc(O)cc4)c(Br)cc23)CC1` it is 5.51% and 1.19%.
On the same count and under the same terms, then `Cc1cc(O)cc(C)c1/C=C/c1cncc(C(N)=O)c1`, with 2.18%; and `CS(=O)(=O)Nc1ccc(-c2cc(-c3ccccc3)cc(C(N)=O)c2N)cc1`, with 0.34%.
Still for that read-out and setting: then `CS(=O)(=O)CCNCc1ccc(-c2ccc3ncnc(Nc4ccc(OCc5ccccc5)cc4)c3c2)o1`, with 2.56%; and `CCOc1ccc2c(-c3ccnc(Nc4cc(OC)cc(C(F)(F)F)c4)n3)cnn2n1`, with -0.61%.
With `Cc1cc(O)cc(C)c1/C=C/c1cncc(C(=O)OC(C)(C)C)c1`, the inhibition is 3.1%.
`O=C1Nc2ccccc2/C1=C1\CCc2cc(O)ccc21`: the inhibition is 56.7%.
Same read-out and setting: the figure for `CCS(=O)(=O)c1ccc(OC)c(Nc2ncc(-c3cccc(F)c3)o2)c1` is 5.01%; for `COc1cccc(Nc2nccc(-c3cnn4ncccc34)n2)c1` it is 10.5%; for `Nc1ncnc2occ(-c3ccc(NC(=O)Nc4cc(C(F)(F)F)ccc4F)cc3)c12` it is 19.7% and 6.99%.
The same measure, in the same setting: then `O=C(Nc1n[nH]c2nnc(-c3cccnc3)cc12)C1CC1`, with 0.76%; and `O=C(O[C@H]1CN[C@H](C#Cc2cc3ncnc(Nc4ccc5c(cnn5Cc5ccccc5)c4)c3s2)C1)N1CCOCC1`, with -0.97%.
Same read-out and setting: the figure for `COc1cc(N2CCN(C(C)C)CC2)ccc1Nc1nc(Nc2cccc3ncccc23)c2cc[nH]c2n1` is 2.7%; for `CS(=O)(=O)CCNCc1ccoc1-c1ccc2ncnc(Nc3ccc(OCc4ccccc4)cc3)c2c1` it is -1.22%; for `CCN1CCC(C(=O)Nc2n[nH]c3nnc(-c4cccc(F)c4F)cc23)CC1` it is 0.26%.
For `COc1ccc(-c2nn3ncccc3c2-c2ccnc(Nc3ccc(F)c(F)c3)n2)cc1`, the inhibition is 4.5%.
As to `CCS(=O)(=O)c1ccc(OC)c(Nc2ncc(-c3cccc(C(C)=O)c3)o2)c1`, the inhibition stood at 2.7%.
Still for that read-out and setting: then `c1cnn2ncc(-c3ccnc(NCCCN4CCOCC4)n3)c2c1`, with 7.41%; and `CN(C)CCNC(=O)Nc1ccc(N(C)c2ccnc(Nc3ccc(CS(C)(=O)=O)cc3)n2)cc1`, with 4.32%.
Still for that read-out and setting: the figure for `CCn1c(-c2nonc2N)nc2cncc(C(=O)NCCNC)c21` is 71.4%; for `COc1cc(N2CCN(C(C)C)CC2)ccc1Nc1nc(Nc2cccc(F)c2C(=O)O)c2cc[nH]c2n1` it is 2.67%.
Same read-out and setting: then `COC(=O)Nc1nc2cc(Oc3ccc(NC(=O)Nc4ccccc4)cc3)ccc2[nH]1`, with 3.88%.
In the case of `NC(=O)c1ccc2c(-c3ccnc(NCCCO)n3)c(-c3ccc(F)cc3)nn2c1`, the inhibition was determined as 2.05%.
Still for that read-out and setting: then `CS(=O)(=O)Nc1ccc(-c2ccc3c(NC(=O)C4CC4)n[nH]c3c2)cc1`, with 3.37%; and `COC(=O)Nc1nc2ccc(Oc3ccc(NC(=O)Nc4cc(C(F)(F)F)ccc4F)cc3)cc2s1`, with 2.86%.
On the same count and under the same terms, then `COc1ccccc1-c1cc(/C=C2\C(=O)Nc3ncc(Br)cc32)cc(Br)c1O`, with 6.3%; and `Cc1nnc(-c2cccc(-c3ccc(C(=O)NCC4CC4)cc3)c2)o1`, with 3.75%.

For another test, the target named is Ribosomal protein S6 kinase beta-1 (Homo sapiens) (UniProt P23443). To be noted: at 0.1 µM.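 Note: reported value is the mean inhibition of p70S6K1.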
Chain of Ribosomal protein S6 kinase beta-1 (Homo sapiens) (P23443 whole entry, looked up): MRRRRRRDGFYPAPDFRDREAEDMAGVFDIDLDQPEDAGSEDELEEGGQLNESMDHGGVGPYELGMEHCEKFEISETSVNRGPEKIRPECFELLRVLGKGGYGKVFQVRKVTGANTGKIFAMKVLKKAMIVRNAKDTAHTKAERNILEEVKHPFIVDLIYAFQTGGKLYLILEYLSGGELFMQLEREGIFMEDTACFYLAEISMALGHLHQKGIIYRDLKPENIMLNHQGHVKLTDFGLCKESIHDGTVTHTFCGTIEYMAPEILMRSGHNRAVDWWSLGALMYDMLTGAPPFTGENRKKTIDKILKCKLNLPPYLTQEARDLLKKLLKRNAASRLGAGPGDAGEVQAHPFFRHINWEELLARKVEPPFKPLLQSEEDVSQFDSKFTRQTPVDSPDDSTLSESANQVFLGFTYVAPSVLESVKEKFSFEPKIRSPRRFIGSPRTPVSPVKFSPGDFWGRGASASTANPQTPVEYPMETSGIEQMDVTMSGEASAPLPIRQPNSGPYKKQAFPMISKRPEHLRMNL
`Nc1nonc1-c1nc2cnccc2n1C1CC1`: the inhibition is 66.6% and 68.6%.
Take `NS(=O)(=O)c1cccc(N/C=C2\C(=O)Nc3ccccc32)c1`: the inhibition amounted to 2.13%.
On the same count and under the same terms, then `CC1=C(C(=O)Nc2ccc3[nH]ncc3c2)C(c2ccc(F)cc2)N=C(c2ccc(C(F)(F)F)nc2)N1` (configuration not stated), with 1.03%.
As to `CNC(=O)c1cncc(/C=C/c2ccccc2C)c1`, the inhibition was -0.48%.
Still for that read-out and setting: then `CN1CCC(C(=O)Nc2n[nH]c3nc(-c4ccc(O)cc4)c(Br)cc23)CC1`, with 0.96% and -0.21%.
The same measure, in the same setting: then `Cc1cc(O)cc(C)c1/C=C/c1cncc(C(N)=O)c1`, with 1.07%.
Still for that read-out and setting: the figure for `CS(=O)(=O)Nc1ccc(-c2cc(-c3ccccc3)cc(C(N)=O)c2N)cc1` is -1.22%.
`CS(=O)(=O)CCNCc1ccc(-c2ccc3ncnc(Nc4ccc(OCc5ccccc5)cc4)c3c2)o1`: the inhibition worked out at 1.52%.
On to `CCOc1ccc2c(-c3ccnc(Nc4cc(OC)cc(C(F)(F)F)c4)n3)cnn2n1`, for which the inhibition turned out to be 0.27%.
The same measure, in the same setting: the figure for `Cc1cc(O)cc(C)c1/C=C/c1cncc(C(=O)OC(C)(C)C)c1` is 0.44%.
With `O=C1Nc2ccccc2/C1=C1\CCc2cc(O)ccc21`, the inhibition came out at 2.81%.
The same measure, in the same setting: then `CCS(=O)(=O)c1ccc(OC)c(Nc2ncc(-c3cccc(F)c3)o2)c1`, with 2.77%; and `COc1cccc(Nc2nccc(-c3cnn4ncccc34)n2)c1`, with 2.02%; and `Nc1ncnc2occ(-c3ccc(NC(=O)Nc4cc(C(F)(F)F)ccc4F)cc3)c12`, with 28.2% and 17.1%.
Turning to `O=C(Nc1n[nH]c2nnc(-c3cccnc3)cc12)C1CC1`, the inhibition was -0.26%.
The same measure, in the same setting: the figure for `O=C(O[C@H]1CN[C@H](C#Cc2cc3ncnc(Nc4ccc5c(cnn5Cc5ccccc5)c4)c3s2)C1)N1CCOCC1` is -0.07%; for `COc1cc(N2CCN(C(C)C)CC2)ccc1Nc1nc(Nc2cccc3ncccc23)c2cc[nH]c2n1` it is 0.36%; for `CS(=O)(=O)CCNCc1ccoc1-c1ccc2ncnc(Nc3ccc(OCc4ccccc4)cc3)c2c1` it is -1.12%.
The same measure, in the same setting: then `CCN1CCC(C(=O)Nc2n[nH]c3nnc(-c4cccc(F)c4F)cc23)CC1`, with -0.22%.
Still for that read-out and setting: then `COc1ccc(-c2nn3ncccc3c2-c2ccnc(Nc3ccc(F)c(F)c3)n2)cc1`, with 1.91%.
`CCS(=O)(=O)c1ccc(OC)c(Nc2ncc(-c3cccc(C(C)=O)c3)o2)c1`: the inhibition is 1.32%.
On the same count and under the same terms, the figure for `c1cnn2ncc(-c3ccnc(NCCCN4CCOCC4)n3)c2c1` is 2.05%; for `CN(C)CCNC(=O)Nc1ccc(N(C)c2ccnc(Nc3ccc(CS(C)(=O)=O)cc3)n2)cc1` it is 1.72%.
On to `CCn1c(-c2nonc2N)nc2cncc(C(=O)NCCNC)c21`, for which the inhibition was 31.9%.
On the same count and under the same terms, then `COc1cc(N2CCN(C(C)C)CC2)ccc1Nc1nc(Nc2cccc(F)c2C(=O)O)c2cc[nH]c2n1`, with 1.22%.
On the same count and under the same terms, then `COC(=O)Nc1nc2cc(Oc3ccc(NC(=O)Nc4ccccc4)cc3)ccc2[nH]1`, with 2.09%; and `NC(=O)c1ccc2c(-c3ccnc(NCCCO)n3)c(-c3ccc(F)cc3)nn2c1`, with 1.72%; and `CS(=O)(=O)Nc1ccc(-c2ccc3c(NC(=O)C4CC4)n[nH]c3c2)cc1`, with 2.17%.
On the same count and under the same terms, the figure for `COC(=O)Nc1nc2ccc(Oc3ccc(NC(=O)Nc4cc(C(F)(F)F)ccc4F)cc3)cc2s1` is 6.33%; for `COc1ccccc1-c1cc(/C=C2\C(=O)Nc3ncc(Br)cc32)cc(Br)c1O` it is 2.51%; for `Cc1nnc(-c2cccc(-c3ccc(C(=O)NCC4CC4)cc3)c2)o1` it is 1.6%.

The values are drawn from ChEMBL document CHEMBL1961873, “Compounds: GSK PKIS; Assays: Nanosyn kinase panel” (2012).
